Screening results deposited in PubChem BioAssay by Broad Institute.
NSD2 HMT inh – inhibitors of human histone methyltransferase NSD2 | O96028 | NSD2 peptide methylation, AlphaScreen, 120 min | inhibition, % at 12.5 µM | 0.54% of 310,000 active | AID 743445; in the data active = inhibition above about 50%
Mot1-301 SUMO – blocks SUMOylation pathway, rescuing yeast Mot1-301 growth. S. cerevisiae Mot1-301 growth rescue, ATP luminescence, 38.5C; percent above DMSO median, 100 means doubled. 1% of 320,000 active. growth rescue, % at 18.8 µM. AID 2716;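 active = every valid replicate shows activation above 250% relative to neutral control wells; inactive = the rest, any valid replicate at or below 250%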;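 note: OY570 slx delta 5 strain wells were the positive control but not used for scaling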
Casp6 inh – caspase-6 (human) enzyme inhibition; P55212; purified caspase-6, Z-VEID-R110 cleavage fluorescence; inhibition, % at 12.5 µM; 0.53% of 350,000 active; AID 686996;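 active = mean inhibition across replicates at least about 35%, with every replicate also reaching that limit, limit read from the data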;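 note: 0% = median of neutral control wells and 100% = no fluorescence left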
Target sequence (P55212 24-179 limits assumed): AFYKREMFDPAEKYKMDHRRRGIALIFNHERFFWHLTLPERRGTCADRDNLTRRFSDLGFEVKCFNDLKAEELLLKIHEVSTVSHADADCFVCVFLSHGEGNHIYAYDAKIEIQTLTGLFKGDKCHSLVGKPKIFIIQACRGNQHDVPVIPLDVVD
Target sequence (P55212 194-293 limits assumed): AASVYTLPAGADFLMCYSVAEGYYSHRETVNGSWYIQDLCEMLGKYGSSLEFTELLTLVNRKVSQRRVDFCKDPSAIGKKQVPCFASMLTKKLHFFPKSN
N-glyco inh – N-linked glycosylation inhibition; D54 ERlucT glycosylation luciferase reporter, 24 h; percent of 100 nM tunicamycin response; reporter increase, % at 12.5 µM; 0.23% of 360,000 active; AID 588692;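 active = mean luciferase reporter signal, scaled so untreated is 0 and the glycosylation-blocking control 100, at or above a set limit in every replicate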;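 note: luciferase carries N-glycosylation sites so blocking glycosylation raises the light; 0% = median of neutral control wells and 100% = median of 100 nM tunicamycin wells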
ALR inh – blocks human ALR sulfhydryl oxidase activity | P55789 | AID 485317 | inhibition, % (concentration not given with the values) | purified ALR, DTT oxidation, H2O2 HRP-luminol luminescence | 3.8% of 290,000 active;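 active = mean replicate inhibition above about 79%, with every replicate also reaching it, limit read from the data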
CDK5 p35 inh – CDK5/p35 (human) kinase inhibition. Recombinant CDK5/p35, ADP-Glo luminescence, 60 min. inhibition, % at 10 µM. 0.01% of 330,000 active;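 active = highest replicate inhibition of at least 50% and at least 75% of replicates reaching 50%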;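 note: plate controls were DMSO neutral control for no effect and GW8510 at 10 µM for full effect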
Active calls of the source: *. Compounds with a hit are over-represented: about 3.9% of the library has one in this group of screens.

`CC(=O)n1c2ccccc2c2nc(NC(C)C)sc21` gave NSD2 HMT inh -3, Mot1-301 SUMO 2, N-glyco inh 2, ALR inh 99* and CDK5 p35 inh -1.
For c1ccc(N2CCN(c3ccccc3)C2c2cccnc2)cc1 the results were NSD2 HMT inh 6, Mot1-301 SUMO 25, N-glyco inh 0 and CDK5 p35 inh 1.
For CO[C@H]1CN(C)C(=O)c2cc(NS(C)(=O)=O)ccc2OC[C@H](C)N(C(=O)C2CCCCC2)C[C@H]1C the results were Casp6 inh 1.
Screening CCOc1ccc(NC(=O)CSc2nc3ccsc3c(=O)n2CCC(=O)O)cc1 returned NSD2 HMT inh 1, Mot1-301 SUMO -5, Casp6 inh 5, N-glyco inh 0, ALR inh 95* and CDK5 p35 inh 1.
Screening O=C1[C@@H]2[C@@H](CC(COc3ccccc3)=C([C@H](O)c3ccccc3)[C@@H]2CO)C(=O)N1Cc1ccccc1 returned Casp6 inh 2.
`CCc1ccc(OC2=NS(=O)(=O)c3ccccc32)cc1` gave NSD2 HMT inh -1, Casp6 inh -5, N-glyco inh -1 and CDK5 p35 inh 0.
Screening C[C@@H]1CN([C@@H](C)CO)C(=O)c2cc(NS(=O)(=O)c3cn(C)cn3)ccc2O[C@@H](C)CCCCO[C@H]1CN(C)C(=O)CCCN(C)C returned Casp6 inh 1.
For COc1ccccc1NC(=O)CSc1nncn1-c1ccccc1 the results were NSD2 HMT inh -4, Mot1-301 SUMO -13, Casp6 inh 0, N-glyco inh 1, ALR inh 98* and CDK5 p35 inh -3.
For COc1ccc(N(C)S(=O)(=O)c2cccc(C(=O)Nc3nnc(C4CC4)s3)c2)cc1 the results were NSD2 HMT inh -4, Casp6 inh 2, N-glyco inh 0, ALR inh -5 and CDK5 p35 inh 3.
For CCCCCC1C/C(=N\O)C=C(C)C1C(=O)OC (centres undefined) the results were NSD2 HMT inh 2, Mot1-301 SUMO 309*, Casp6 inh 0, N-glyco inh 0, ALR inh -6 and CDK5 p35 inh 1.
Screening CCC(=O)Nc1ccc2c(c1)C(=O)N(C)C[C@@H](OC)[C@@H](C)CN(CCC(F)(F)F)[C@@H](C)CO2 returned Casp6 inh 1.
COc1ccc2nc(Nc3ccccc3)sc2c1 was read as Mot1-301 SUMO 13, Casp6 inh 1, N-glyco inh -6, ALR inh 94* and CDK5 p35 inh 2.
COc1ccc(OC)c(/C=N/c2oc(-c3ccco3)c(-c3ccco3)c2C#N)c1 was read as NSD2 HMT inh 3, N-glyco inh 6, ALR inh 98* and CDK5 p35 inh 0.
`CCOc1cc(/C=N/NC(=O)CSc2cccc3cccnc23)ccc1O` gave NSD2 HMT inh -1, Mot1-301 SUMO -19, Casp6 inh 3, N-glyco inh -1, ALR inh 99* and CDK5 p35 inh -7.
O=C(CSc1nc(O)cc(=O)[nH]1)Nc1ccc2c(c1)CCC2 was read as NSD2 HMT inh 1, Mot1-301 SUMO -5, N-glyco inh 4, ALR inh 99* and CDK5 p35 inh 0.
`CC(C)NC(=O)Nc1ccc2c(c1)CC(=O)N([C@H](C)CO)C[C@H](C)[C@@H](CN(C)S(=O)(=O)c1cn(C)cn1)O2` gave Casp6 inh -1.
`CCN(C(=O)COC(=O)c1cccnc1SC)C1CCCCC1` gave NSD2 HMT inh -1, Mot1-301 SUMO -14, Casp6 inh -1, N-glyco inh 3, ALR inh -6 and CDK5 p35 inh 0.
Screening Cc1cc(-c2nnc(SCC(=O)Nc3nccs3)o2)no1 returned NSD2 HMT inh -40, Mot1-301 SUMO 14, Casp6 inh 15, N-glyco inh -1, ALR inh 89* and CDK5 p35 inh 0.
For Cc1ccc(C)c(SCC(=O)OCC(=O)c2ccco2)c1 the results were NSD2 HMT inh 2, Mot1-301 SUMO -7, Casp6 inh 54*, N-glyco inh 0, ALR inh 0 and CDK5 p35 inh 0.
For COc1cc([N+](=O)[O-])ccc1NC(=S)NNC(=O)c1ccc2c(c1)OCO2 the results were NSD2 HMT inh 13, Mot1-301 SUMO -2, Casp6 inh 1, ALR inh 98* and CDK5 p35 inh -3.
